Screening results (PubChem)
Many of the other results were omitted from the sample, so hits are more common in it than they were.
RMI FANCM FP: RMI-FANCM interaction inhibition; Fluorescence polarization, RMI core complex with F-MM2 peptide; stronger effect = lower value; FP signal (polarization) at 33 µM; 70,000 compounds, 0.58% hits; AID 1159607; in the data active = FP signal below about 40
Of the large screens only hits and unclear results are named; the others gave an inactive call; ! = a repeat was not active.

C[C@H](NC(CCc1ccccc1)C(=O)O)C(=O)N1CCC[C@H]1C(=O)O (stereo partly specified)	RMI FANCM FP 34
C[C@H](CCC(=O)O)[C@H]1CCC2C3C(CC[C@@]21C)[C@@]1(C)CC[C@@H](O)C[C@H]1C[C@@H]3O (stereo partly specified)	none
Nc1c(-c2ccccc2)sc2nc(-c3ccccc3)cc[n+]12	RMI FANCM FP 11
O=C(O)/C=C\C(=O)Nc1ccccc1OC(F)(F)F	none
Nc1nc2ncc(=O)[nH]c2c(=O)[nH]1	RMI FANCM FP 26
O=C(NCCOc1ccc2c(c1)OCO2)c1c(F)cccc1F	none
O=c1[nH]c(=S)c2c(n1Cc1ccco1)CCCC2	none
CCOC(=O)N1CCc2c(sc(NC(=O)c3cccc(C)c3)c2C(N)=O)C1	none
CCOC(=O)N1CCc2c(sc(N)c2-c2nc3ccccc3s2)C1	none
O=S(=O)(c1ccc(-c2ccccn2)s1)N1CCN(C2c3ccccc3-c3ccccc32)CC1	none
N/C(=N/OC(=O)c1ccc([N+](=O)[O-])o1)c1ccc(Oc2ccc(C(F)(F)F)cc2[N+](=O)[O-])cc1	none
O=C(Cn1c2c(c(=O)n(C3CCCCC3)c1=O)CCC2)N1CCc2ccccc21	none
CCOC(=O)c1cnc2cc(C(F)(F)F)ccc2c1Nc1ccc(S(=O)(=O)N(C)C)cc1	none
c1csc(-c2ccn[nH]2)c1	none
CCn1c(SCC(=O)c2ccc(OC)cc2)nc2c([nH]c3ccccc32)c1=O	none
O=C(NCc1ccccn1)Nc1c[nH]c2ccccc12	RMI FANCM FP 25
Cc1ccccc1Cn1nnc(C(=O)NCc2ccco2)c1N	none
CC(C)(C)n1nc2c(c1NC(=O)C1(c3ccc(Cl)cc3)CCCC1)CSC2	none
CCOc1ccccc1C(=O)Nc1ccc(-c2nc3cccnc3s2)cc1	none
COC(=O)N1CCc2c(sc(NC(=O)c3cccs3)c2-c2nc3ccccc3s2)C1	none
COC(=O)/C(C#N)=C/N(C)C	none
Cc1ccc(S(=O)(=O)N=C2C=CC(=NS(=O)(=O)c3ccc(C)cc3)C=C2)cc1	RMI FANCM FP 0
NC(=O)SCC(=NS(=O)(=O)c1ccc(Cl)cc1)Nc1cccc2ccccc12	RMI FANCM FP 30
Cc1cc(NS(=O)(=O)c2ccc(NC(=O)c3cc(Cl)ccc3[N+](=O)[O-])cc2)no1	none
Cc1ccc(C)c(OC(C)C(=O)Nc2c(C)nc3ccccn3c2=O)c1 (stereo unspecified)	none
CCOc1ccc(C(=O)Nc2sc3c(c2-c2nc4ccccc4s2)CCN(C(C)C)C3)cc1	RMI FANCM FP -31
CCC(=O)O[C@H]1[C@H](O[C@@H]2[C@@H](C)[C@H](O[C@H]3C[C@@](C)(OC)[C@@H](O)[C@H](C)O3)[C@@H](C)C(=O)O[C@H](CC)[C@@](C)(O)[C@H](O)[C@@H](C)C(=O)[C@H](C)C[C@@]2(C)O)O[C@H](C)C[C@@H]1N(C)C	none
O=C(NCC1CCN(Cc2ccco2)CC1)C(=O)NC1CCCC1	none
Cc1ccc(S(=O)(=O)NCCc2sc(-c3ccc(F)cc3)nc2C)c(C)c1	none
COCCN1CCC(CNC(=O)C(=O)Nc2cccc(SC)c2)CC1	none
O=C(NCC(c1ccsc1)N1CCOCC1)NC1CCCCC1 (stereo unspecified)	none
O=C(CSc1nc(C(F)(F)F)cc(=O)[nH]1)N1CCCCCC1	none
Cc1cccc(NC(=O)NCCS(=O)(=O)c2c(C)n(Cc3ccc(F)cc3)c3ccccc23)c1	none
CC(=O)c1ccc(NS(=O)(=O)c2ccc(C(C)(C)C)cc2)cc1	none
CSC(=NC(C)(C)C)N/N=C\c1cc(Cl)cc(Cl)c1O	none
O=c1nc(SCc2ccc([N+](=O)[O-])cc2)c2c([nH]1)CCC2	none
N#CCCSc1ccccc1N=Cc1cc(Cl)cc(Cl)c1O	RMI FANCM FP 33
COc1cccc(CSc2nc(C)c(CC(=O)O)c(=O)[nH]2)c1	none
Cn1c(=O)c2c(O)c(C=Nc3cccc(Cl)c3Cl)c(=O)n(C)c2n(C)c1=O	none
COc1cccc(-n2ccn3c(-c4ccc(Cl)cc4)nnc3c2=O)c1	none
CCOC(=O)Nc1nc(CC(=O)Nc2ccc(OCC)cc2)cs1	none
COc1ccc(Cl)cc1-n1c(N)c(C(=O)N2CCCC2)sc1=S	none
COC(=O)C(Cc1ccc(O)cc1)NC(=O)c1ccc(OC)c(OC)c1 (stereo unspecified)	none
CCc1nnc(C2CCN(C(=O)C3CCCC3)CC2)s1	none
Clc1ccc2c(Nc3ccc4c(c3)OCO4)ccnc2c1	none
CCc1nn(C)c2c(=O)c(=O)c2n(C)[nH]1	RMI FANCM FP 32
COc1ccc(N2CCN(CCNC(=O)Cc3ccc(OC)c(OC)c3)CC2)cc1	none
NC(=S)N/N=C\c1ccccc1O	none
Cc1ccc(C)c(S(=O)(=O)n2cccn2)c1	none
O=C(Nc1cccs1)N1CCn2cccc2C1c1ccc(F)cc1 (stereo unspecified)	RMI FANCM FP 15
CC(C)(C)c1ccc(S(=O)(=O)N2CCN(c3ccccc3)CC2)cc1	none
O=C1NCCc2c(O)cccc21	none
COC(=O)N1CCc2c(sc(NC(=O)c3ccccc3)c2-c2nc3ccccc3s2)C1	none
CCOC(=O)CCC(=O)OC1C(OC2C(C)C(OC3CC(C)(OC)C(O)C(C)O3)C(C)C(=O)OC(CC)C(C)(O)C(O)C(C)C(=O)C(C)CC2(C)O)OC(C)CC1N(C)C (stereo unspecified)	none
O=C(Cc1csc(Nc2cccc(C(F)(F)F)c2)n1)N1CCN(c2ccccn2)CC1	none
CC(C)CNC(=O)Nc1c[nH]c2ccccc12	none
Cc1cc2cc(CNC(=O)c3ccccc3Br)ccc2n1C	none
ClCc1ccc(OCc2ccccc2)cc1	none
CC(=O)c1cccc(N2C(=O)c3cccc([N+](=O)[O-])c3C2=O)c1	RMI FANCM FP 29
CC1C(=O)N(C)C(=O)c2nc[nH]c21 (stereo unspecified)	none
O=C(CCl)Nc1ccc2c(c1)OCO2	none
CS(=O)(=O)c1ccc(C(=O)Nc2ccc3scnc3c2)cc1	none
COc1cc(Cl)c(C)cc1NC(=O)Cn1c(C)nc2c(sc3cccc(F)c32)c1=O	none
O=C(O)CC1SC(=Nc2ccc(O)cc2)NC1=O (stereo unspecified)	none
O=C(CSc1nnc(-c2cccc(O)c2)o1)NC1CCCCC1	none
Cc1cccc2c1Oc1nc(-c3ccccc3)nc(SCC(=O)Nc3ccc4c(c3)OCCO4)c1C2	none
N=C(N)Sc1cnc2ccccc2n1	RMI FANCM FP 37
Fc1ccc2nc(NCc3cccnc3)sc2c1	none
O=C1NC(=Nc2ccccc2)SC1Cc1cccc([N+](=O)[O-])c1 (stereo unspecified)	RMI FANCM FP -6
COc1ccc(-c2nc(SC(CC(=O)NCCc3ccccc3)c3cccs3)n[nH]2)cc1 (stereo unspecified)	none
O=C1C=CC(=NS(=O)(=O)c2ccc(F)cc2)C=C1	RMI FANCM FP 2
COc1cc(OC)c(NC(=O)Cn2cnc3c(-c4ccccc4)csc3c2=O)cc1Cl	none
S=c1nccc(-c2ccc(-c3cccs3)s2)[nH]1	RMI FANCM FP 33
Cc1ccc(C(=O)NCC(c2ccsc2)N2CCCC2)cc1C (stereo unspecified)	none
COc1ccccc1CNC(=O)Nc1c[nH]c2ccccc12	none
O=C1Cc2cc(NC(=O)c3ccccc3C(F)(F)F)ccc2N1	none
O=C(O)c1ccccc1Nc1ccccc1	none
Cc1ccc(C(C)C)c(OCC(=O)N=Nc2c(O)[nH]c3ccc([N+](=O)[O-])cc23)c1	RMI FANCM FP 11
O=S(=O)(c1ccc(-n2c(-c3ccncc3)n[nH]c2=S)cc1)N1CCCCC1	none
O=C(CSc1ccc(NC(=O)c2ccco2)nn1)Nc1cccc(C(F)(F)F)c1	none
O=C(NCC1(c2cccs2)CCCC1)C(=O)Nc1ccc2c(c1)OCO2	none
O=c1cc(O)n(Cc2ccco2)c(=S)[nH]1	RMI FANCM FP 26
Cc1nn(CC(N)=O)c(=O)c2c1cnn2C(C)(C)C	none
C=CCN(CC=C)S(=O)(=O)c1ccc(C(=O)Nc2ccc3c4c(cccc24)CC3)cc1	none
CCCN1CCCc2cc(CCNC(=O)COCC)ccc21	RMI FANCM FP 27
CC(=O)C1C(=O)c2cccc([N+](=O)[O-])c2C1=O (stereo unspecified)	none
O=C1NC(=Nc2ccc(Cl)cc2)SC1Cc1cccc([N+](=O)[O-])c1 (stereo unspecified)	none
Oc1c(Cl)cc(Cl)cc1C=NCC1CCC(CN=Cc2cc(Cl)cc(Cl)c2O)CC1 (stereo unspecified)	RMI FANCM FP 10
COc1ccc(Cl)cc1NC(=O)Cn1cccc(-c2nc(-c3ccc(OC)c(OC)c3)no2)c1=O	none
COc1ccc(C(=O)Nc2c(N)nc(SCc3ccccc3)[nH]c2=O)cc1OC	none
N#CCCSc1ccccc1NC(=O)c1ccc(Cl)s1	none
Cc1csc(SCc2cc(=O)c(OC(=O)c3ccco3)co2)n1	none
COc1ccc(CC(=O)NCC(c2ccsc2)N2CCCC2)cc1 (stereo unspecified)	none
COCCNC(=O)C(=O)NCC(c1cccn1C)N1CCc2ccccc2C1 (stereo unspecified)	none
O=C1/C(=C/c2ccc(Cl)cc2)Oc2cc(O)ccc21	none
Cc1ccc(NC(=O)CN2CCC(C(=O)N3CCc4ccccc43)CC2)cc1	none
